TLR9-MyD88 inh: inhibitors of human TLR9-MyD88 binding; inhibition, % at 4.98 µM; Q9NR96+Q99836; CHO BLA complementation TLR9-MyD88, CCF4 FRET ratio; 340,000 tested, 0.21% active;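 active = inhibition above the mean over all tested compounds plus 3 SD, cut at about 21% in these data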;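 note: 0% = DMSO only wells and 100% = clavulanate BLA inhibitor control wells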
CRFR2-BP antag: blocks CRF-induced signaling of the CRF-BP/CRF-R2 complex; 350,000 tested, 0.59% active; HEK293 CRF-R2/CRF-BP, CRF-induced calcium fluorescence; inhibition, % at 11.8 µM;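 active = inhibition of the ligand-induced calcium signal above about 50% at the single tested concentration, limit read from the data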
ABHD5-PLIN5 inh: ABHD5-PLIN5 protein interaction inhibition; Q00G26+Q8WTS1; Split G. princeps luciferase complementation, luminescence, 4 h; inhibition, % at 4 µM; 360,000 tested, 0.78% active;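 active = inhibition above the mean inhibition across every tested compound plus 3 SD, cut at about 22% in these data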;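 note: 0% = DMSO only wells and the 100% control is not disclosed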
HTR2A ag: activates the mouse 5-HT2A serotonin receptor; CHO-K1 mHTR2A beta-arrestin complementation, luminescence; percent of 30 µM serotonin response; activation, % at 7.6 µM; P35363; AID 624169; 360,000 tested, 0.66% active;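 active = activation above a run cutoff, the mean activation of all tested compounds plus 3 SD, cut at about 14% in these data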;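 note: 0% = plate median of compound wells and 100% = 30 µM serotonin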
TLR4-MyD88 BLA: blocks binding of human TLR4 to MyD88; HeLa CL3-4 TLR4/MyD88 BLA complementation, FRET ratio; inhibition, % at 8.4 µM; AID 861; 200,000 tested, 0.18% active; in the data active = inhibition above about 25%;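 note: 0% = vehicle and 100% = reference inhibitor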
Target sequence (O00206 whole entry, looked up): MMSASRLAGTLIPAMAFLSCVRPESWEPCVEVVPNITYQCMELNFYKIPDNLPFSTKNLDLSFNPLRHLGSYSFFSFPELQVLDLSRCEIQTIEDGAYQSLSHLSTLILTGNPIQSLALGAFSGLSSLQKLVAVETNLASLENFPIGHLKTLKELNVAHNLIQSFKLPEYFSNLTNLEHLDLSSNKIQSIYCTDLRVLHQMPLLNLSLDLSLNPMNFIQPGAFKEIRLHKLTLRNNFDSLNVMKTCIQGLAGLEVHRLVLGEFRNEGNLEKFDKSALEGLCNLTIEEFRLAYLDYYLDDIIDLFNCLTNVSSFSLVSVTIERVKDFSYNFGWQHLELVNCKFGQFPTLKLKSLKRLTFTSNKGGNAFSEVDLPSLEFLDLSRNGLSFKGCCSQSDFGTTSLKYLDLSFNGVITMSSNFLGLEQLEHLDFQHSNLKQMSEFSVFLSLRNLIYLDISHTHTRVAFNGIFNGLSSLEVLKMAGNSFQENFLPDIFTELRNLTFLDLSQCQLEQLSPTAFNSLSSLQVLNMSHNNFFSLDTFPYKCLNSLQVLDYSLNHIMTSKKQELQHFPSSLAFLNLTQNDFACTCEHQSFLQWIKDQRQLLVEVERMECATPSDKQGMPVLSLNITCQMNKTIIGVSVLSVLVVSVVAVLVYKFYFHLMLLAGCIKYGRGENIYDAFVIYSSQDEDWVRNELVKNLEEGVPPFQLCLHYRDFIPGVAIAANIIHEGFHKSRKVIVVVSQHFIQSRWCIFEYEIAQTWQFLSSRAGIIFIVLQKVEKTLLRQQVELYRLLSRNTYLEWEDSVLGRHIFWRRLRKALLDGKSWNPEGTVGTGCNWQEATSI
Target sequence (Q99836 whole entry, looked up): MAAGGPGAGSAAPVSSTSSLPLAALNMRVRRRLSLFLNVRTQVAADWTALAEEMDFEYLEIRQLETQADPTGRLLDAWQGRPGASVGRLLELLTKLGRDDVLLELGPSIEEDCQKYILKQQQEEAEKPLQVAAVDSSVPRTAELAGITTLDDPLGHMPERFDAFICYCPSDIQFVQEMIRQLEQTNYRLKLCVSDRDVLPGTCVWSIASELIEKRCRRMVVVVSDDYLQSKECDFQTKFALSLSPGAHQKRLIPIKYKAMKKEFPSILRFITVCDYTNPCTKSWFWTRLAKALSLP
NOD2-RIPK2 inh: blocks binding of human NOD2 to RIPK2 | O43353 | CHO BLA complementation NOD2-RIPK2, CCF4 ratio | inhibition, % at 4.98 µM | 360,000 tested, 0.38% active | AID 624267; in the data active = inhibition above about 21%;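 note: 0% = vehicle only and 100% = reference blocker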
TLR4 MyD88 cnf: TLR4-MyD88 interaction inhibition confirmed. shares compounds with TLR4-MyD88 BLA. HeLa CL3-4 BLA complementation, CCF4 FRET ratio. inhibition, % at 8.4 µM. 350 tested, 50% active. AID 941;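 active = mean inhibition across three repeat runs above about 25% carried over from the earlier screen, limit read from the data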;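 note: plate controls were DMSO only for no effect and clavulanic acid blocking BLA at full dose for full effect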
BLA inhibitor ct: counter-screen for TLR4-MyD88 inhibitors: beta-lactamase reporter inhibitors; shares compounds with TLR4-MyD88 BLA; 350 tested, 63% active; inhibition, % at 8.4 µM; HeLa BLA reporter, CCF4 FRET ratio;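 active = mean inhibition over three repeats above about 26% taken from the earlier screen, limit read from the data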;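 note: HeLa cells stably expressing beta-lactamase reporter as counterscreen for TLR4-MyD88 inhibitors; 0% = DMSO and 100% = clavulanic acid full inhibition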
* = called active by the depositor. Sampled rows, rich in hits. Any-hit rate of the full collection: about 2.4%.

How did CC(C)(C)OC(=O)N[C@@H](Cc1ccccc1)C(=O)N1CCC(C(=O)NCC(=O)O)CC1 do in these assays?
TLR9-MyD88 inh: -8; CRFR2-BP antag: -10; ABHD5-PLIN5 inh: -2; HTR2A ag: 4; NOD2-RIPK2 inh: 2

How did NS(=O)(=O)c1ccc(CNC(=S)Nc2ccc(F)c(Cl)c2)cc1 do in these assays?
TLR9-MyD88 inh: -4; CRFR2-BP antag: -39; ABHD5-PLIN5 inh: 4; HTR2A ag: 0; TLR4-MyD88 BLA: -3; NOD2-RIPK2 inh: -3

How did CC(C)(C)NC(=O)C1c2ccccc2OCC(=O)N1CCc1ccccc1 (stereo not drawn) do in these assays?
ABHD5-PLIN5 inh: -3; HTR2A ag: -5; NOD2-RIPK2 inh: -15

Results for COc1ccc(-c2c3c(nc4sc(C(=O)Nc5ccccc5)c(N)c24)CCC3)cc1 ?
TLR9-MyD88 inh: 9; CRFR2-BP antag: -16; ABHD5-PLIN5 inh: -4; HTR2A ag: 1; TLR4-MyD88 BLA: 25*; NOD2-RIPK2 inh: 8; TLR4 MyD88 cnf: 36*; BLA inhibitor ct: 58*

What do the screens show for `CCCCNC(=O)N1CCN(C/C=C/c2ccccc2)CC1`?
TLR9-MyD88 inh: -8; CRFR2-BP antag: 2; ABHD5-PLIN5 inh: -5; HTR2A ag: -5; TLR4-MyD88 BLA: 25*; NOD2-RIPK2 inh: -1; TLR4 MyD88 cnf: -4; BLA inhibitor ct: -1

What do the screens show for `CS(=O)(=O)c1ccc2nc(NC(=O)c3ccccc3)sc2c1`?
TLR9-MyD88 inh: -4; CRFR2-BP antag: -4; ABHD5-PLIN5 inh: -5; HTR2A ag: -2; NOD2-RIPK2 inh: -6

How did COc1ccc(Cc2c(-c3cccc(Cl)c3)nc3ccc(Cl)cn23)c(C)c1 do in these assays?
ABHD5-PLIN5 inh: -5; HTR2A ag: -5; NOD2-RIPK2 inh: -4

How did Nc1cc(-c2ccccc2)nn1Cc1ccc(Cl)cc1 do in these assays?
TLR9-MyD88 inh: -11; CRFR2-BP antag: 10; ABHD5-PLIN5 inh: -17; HTR2A ag: -1; TLR4-MyD88 BLA: 28*; NOD2-RIPK2 inh: 2; TLR4 MyD88 cnf: 3; BLA inhibitor ct: 2

How did Oc1sc(C=Nc2ccccc2)c2ccccc12 do in these assays?
TLR9-MyD88 inh: 14; CRFR2-BP antag: -228; ABHD5-PLIN5 inh: -16; HTR2A ag: -2; TLR4-MyD88 BLA: 27*; NOD2-RIPK2 inh: -4; TLR4 MyD88 cnf: 19; BLA inhibitor ct: 39*

What do the screens show for `Cc1nn(-c2ccccc2)c2c1C(c1ccc(O)c(O)c1)N1C(=N2)C(Nc2ccccc2)=Nc2ccccc21` (stereo not drawn)?
TLR9-MyD88 inh: 13; CRFR2-BP antag: -17; ABHD5-PLIN5 inh: -5; HTR2A ag: -2; TLR4-MyD88 BLA: 57*; NOD2-RIPK2 inh: 18; TLR4 MyD88 cnf: 52*; BLA inhibitor ct: 89*

What do the screens show for `Cc1ccc(Oc2ccc(NC(=O)c3ccco3)cc2)cc1`?
TLR9-MyD88 inh: 10; CRFR2-BP antag: 16; ABHD5-PLIN5 inh: 2; HTR2A ag: -4; TLR4-MyD88 BLA: -9; NOD2-RIPK2 inh: 8

How did Cc1ccccc1C(=O)N1CCC1(C)C(=O)NC(C)C (stereo not drawn) do in these assays?
ABHD5-PLIN5 inh: 0; HTR2A ag: 0; NOD2-RIPK2 inh: 3

What do the screens show for `N#Cc1sc2nc(-c3cccs3)cc(-c3ccccc3)c2c1N`?
TLR9-MyD88 inh: 6; CRFR2-BP antag: -43; ABHD5-PLIN5 inh: 3; HTR2A ag: 8; TLR4-MyD88 BLA: 46*; NOD2-RIPK2 inh: 8; TLR4 MyD88 cnf: 48*; BLA inhibitor ct: 82*

What do the screens show for `O=S1(=O)C[C@H](N2CCN(CCO)CC2)[C@@H](COCc2ccccc2)N1`?
ABHD5-PLIN5 inh: 6; HTR2A ag: 4; NOD2-RIPK2 inh: -6

Results for CCCCn1nnnc1C(c1cc2ccccc2o1)N(C)Cc1ccccc1 (stereo not drawn) ?
ABHD5-PLIN5 inh: -9; HTR2A ag: -3; NOD2-RIPK2 inh: -7

Results for COc1ccccc1N1CCN(C(=O)COc2cc(C)cc(C)c2)CC1 ?
TLR9-MyD88 inh: -6; CRFR2-BP antag: 12; ABHD5-PLIN5 inh: 2; HTR2A ag: -1; TLR4-MyD88 BLA: 26*; NOD2-RIPK2 inh: 2; TLR4 MyD88 cnf: -5; BLA inhibitor ct: -2

What do the screens show for `O=C(NCCN1CCC(n2c(=O)[nH]c3ccccc32)CC1)c1ccc(F)cc1F`?
ABHD5-PLIN5 inh: 3; HTR2A ag: -5; NOD2-RIPK2 inh: -14

What do the screens show for `O=C(c1ccc2nc(-c3ccco3)c(-c3ccco3)nc2c1)N1CCN(c2ccccc2)CC1`?
TLR9-MyD88 inh: -1; CRFR2-BP antag: -30; ABHD5-PLIN5 inh: 5; HTR2A ag: 2; TLR4-MyD88 BLA: 15; NOD2-RIPK2 inh: 3

What do the screens show for `CCSc1nnc(-c2sc3nnc(-c4ccccc4)c(-c4ccccc4)c3c2N)o1`?
TLR9-MyD88 inh: 3; CRFR2-BP antag: -38; ABHD5-PLIN5 inh: -1; HTR2A ag: 5; TLR4-MyD88 BLA: 40*; NOD2-RIPK2 inh: 11; TLR4 MyD88 cnf: 47*; BLA inhibitor ct: 80*

Results for COc1ccc(C2C=C(c3ccccc3)Nc3nc(NC(C)=O)nn32)cc1 (stereo not drawn) ?
TLR4-MyD88 BLA: 36*; TLR4 MyD88 cnf: 31*; BLA inhibitor ct: 56*

How did Cc1ccc(S(=O)(=O)n2nc(OC(=O)c3ccccc3C)cc2N)cc1 do in these assays?
TLR9-MyD88 inh: -8; CRFR2-BP antag: -15; ABHD5-PLIN5 inh: -7; HTR2A ag: -6; NOD2-RIPK2 inh: -9

How did CCC(C(=O)NC(C)(C)C)n1c(-c2cccc(NC(C)=O)c2)nc2ccccc21 (stereo not drawn) do in these assays?
ABHD5-PLIN5 inh: 2; HTR2A ag: 9; NOD2-RIPK2 inh: -7

How did CCOc1ccc(C2C=C(c3ccc(F)cc3)Nc3ncnn32)cc1 (stereo not drawn) do in these assays?
TLR9-MyD88 inh: 7; CRFR2-BP antag: 5; ABHD5-PLIN5 inh: -1; HTR2A ag: -8; TLR4-MyD88 BLA: 26*; NOD2-RIPK2 inh: 7; TLR4 MyD88 cnf: 24; BLA inhibitor ct: 53*

Results for CC(=O)Oc1ccc2c(c1)Oc1cc(OC(C)=O)ccc1C21OC(=O)c2ccccc21 ?
TLR9-MyD88 inh: 71*; CRFR2-BP antag: -341; ABHD5-PLIN5 inh: -9; HTR2A ag: 0; TLR4-MyD88 BLA: 63*; NOD2-RIPK2 inh: 76*; TLR4 MyD88 cnf: 70*; BLA inhibitor ct: 93*

Results for CCN(CC)C(=O)c1sc2nc(-c3cccs3)cc(-c3ccc(Cl)cc3)c2c1N ?
TLR9-MyD88 inh: 18; CRFR2-BP antag: -11; ABHD5-PLIN5 inh: -11; HTR2A ag: -5; TLR4-MyD88 BLA: 7; NOD2-RIPK2 inh: -9

How did O=C(c1cccc(-c2nnc(-c3ccccc3)o2)c1)N1CCCCC1 do in these assays?
TLR9-MyD88 inh: -5; CRFR2-BP antag: 2; ABHD5-PLIN5 inh: 7; HTR2A ag: 0; TLR4-MyD88 BLA: 28*; NOD2-RIPK2 inh: 9; TLR4 MyD88 cnf: -12; BLA inhibitor ct: 5

High-throughput results (PubChem BioAssay)
